Here are results for nine compounds from PubChem BioAssay (NCI).

The panel holds about 83,000 compounds, 20% with a hit somewhere; the sample as a whole holds those more often.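 48-hour exposure, single concentration, 96-well plates; percent growth endpoint where 0 means no net growth. Active: below 10.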 Calls of active or inactive are those of the source.

Test systems include SK-MEL-2 melanoma; EKVX NSCLC; SN12C renal; UO-31 renal; TK-10 renal; ACHN renal; CAKI-1 renal; A498 renal; SR leukemia; RPMI-8226 leukemia; OVCAR-8 ovarian; OVCAR-5 ovarian; OVCAR-4 ovarian; SK-OV-3 ovarian; IGROV1 ovarian; OVCAR-3 ovarian; HS 578T breast; NCI/ADR-RES ovarian; MOLT-4 leukemia.
Assay in all cases: NCI-60 one-dose screen, 48 h (100 = growth as untreated, 0 = no growth, -100 = all killed)
Holding throughout (conditions): 10 µM unless noted

Turning to `N#Cc1c(-c2cccc(Cl)c2)cc(-c2cccc(F)c2)[nH]c1=O`, the growth is 102% (inactive) with SK-MEL-2 melanoma; 95.1% (inactive) with EKVX NSCLC; 91.1% (inactive) in the experiment with SN12C renal; 80.7% (inactive) in the experiment with UO-31 renal; 94% (inactive) in the experiment with TK-10 renal; 90.3% (inactive) in the experiment on ACHN renal. Further, the growth was 89.6% (inactive) in the experiment on CAKI-1 renal; 59.4% (inactive) in the experiment with A498 renal; 104% (inactive) in the experiment on SR leukemia; 65.4% (inactive) with RPMI-8226 leukemia; 93.5% (inactive) in the experiment with OVCAR-8 ovarian; 95.8% (inactive) in the experiment with OVCAR-5 ovarian. For the same compound, the growth with OVCAR-4 ovarian is 83.7% (inactive); in the experiment with SK-OV-3 ovarian it was 102% (inactive); in the experiment on IGROV1 ovarian it was 94.4% (inactive); in the experiment with OVCAR-3 ovarian, 92.7% (inactive); in the experiment on HS 578T breast, 81.9% (inactive); in the experiment on NCI/ADR-RES ovarian, 98% (inactive).

For `COc1cc(/C=C/C(=O)c2cccc(-n3cc(-c4ccccc4)[nH]c3=O)c2)ccc1O`, the growth in the experiment with SK-MEL-2 melanoma was 56.5% (inactive); with EKVX NSCLC, 70.7% (inactive); in the experiment with SN12C renal, 27.9% (inactive); in the experiment with UO-31 renal, 36.4% (inactive); in the experiment on TK-10 renal, 81.6% (inactive); in the experiment on ACHN renal, 34.4% (inactive). The growth was 45.8% (inactive) in the experiment with CAKI-1 renal; 116% (inactive) with A498 renal; 6.81% (active) in the experiment on MOLT-4 leukemia; 15.3% (inactive) in the experiment with SR leukemia; -9.6% (active) in the experiment with RPMI-8226 leukemia; 61.3% (inactive) in the experiment with OVCAR-5 ovarian. In addition, the growth is 49.1% (inactive) with OVCAR-4 ovarian; 92.2% (inactive) in the experiment on SK-OV-3 ovarian; 2.96% (active) with IGROV1 ovarian; 6.11% (active) with OVCAR-3 ovarian; 71.3% (inactive) with HS 578T breast; 23.2% (inactive) in the experiment with NCI/ADR-RES ovarian.

`COC(=O)c1c2c(c[n+]([O-])c1C)C(=O)C=CC2=O`: the growth in the experiment with SK-MEL-2 melanoma was 58.5% (inactive); in the experiment with EKVX NSCLC, 101% (inactive); in the experiment with SN12C renal it was 59.7% (inactive); in the experiment with UO-31 renal, 46.5% (inactive); in the experiment on TK-10 renal, 101% (inactive); in the experiment with ACHN renal it was 14.2% (inactive). For the same compound, the growth in the experiment with CAKI-1 renal is 62.1% (inactive); in the experiment on A498 renal, 106% (inactive); with MOLT-4 leukemia, -17.4% (active); in the experiment on RPMI-8226 leukemia, 57.6% (inactive); with OVCAR-8 ovarian, 35.3% (inactive); with OVCAR-5 ovarian it was 118% (inactive). The growth in the experiment on OVCAR-4 ovarian was -13.2% (active); with SK-OV-3 ovarian, 97% (inactive); in the experiment with IGROV1 ovarian it was 2.42% (active); in the experiment on OVCAR-3 ovarian it was -66.3% (active); in the experiment on HS 578T breast, 86.3% (inactive); with NCI/ADR-RES ovarian, 97.1% (inactive).

As for `Cc1ccc(N(C(=O)CCc2c[nH]c3ccccc23)[C@H](C(=O)Nc2ccc(Cl)cc2)c2cccc([N+](=O)[O-])c2)cc1`, the growth is 105% (inactive) with SK-MEL-2 melanoma; 93% (inactive) with EKVX NSCLC; 87.2% (inactive) with SN12C renal; 47.4% (inactive) in the experiment on UO-31 renal; 116% (inactive) with TK-10 renal; 61% (inactive) in the experiment with ACHN renal. In addition, the growth in the experiment on CAKI-1 renal was 80.5% (inactive); in the experiment on A498 renal it was 58.6% (inactive); in the experiment on MOLT-4 leukemia, 70.8% (inactive); in the experiment with SR leukemia, 72.9% (inactive); in the experiment on OVCAR-8 ovarian, 87.8% (inactive); with OVCAR-5 ovarian, 98.4% (inactive). Also, the growth was 99.1% (inactive) in the experiment with OVCAR-4 ovarian; 90.8% (inactive) in the experiment with SK-OV-3 ovarian; 78.7% (inactive) in the experiment with IGROV1 ovarian; 96.9% (inactive) with OVCAR-3 ovarian; 70.1% (inactive) with NCI/ADR-RES ovarian.

Regarding `O=C(COc1ccc(/C=C2\Oc3ccccc3C2=O)cc1)Nc1nc2c(s1)CCCC2`, the growth was 84% (inactive) in the experiment on SK-MEL-2 melanoma; 26.4% (inactive) in the experiment on EKVX NSCLC; 46% (inactive) in the experiment on SN12C renal; -59.9% (active) in the experiment on UO-31 renal; 79.7% (inactive) in the experiment on TK-10 renal; 65.5% (inactive) in the experiment with ACHN renal. Also, the growth with CAKI-1 renal is -98.4% (active); with A498 renal it was 110% (inactive); with SR leukemia, -90.7% (active); with RPMI-8226 leukemia, -86.3% (active); with OVCAR-8 ovarian, 6.97% (active); with OVCAR-5 ovarian, 61.7% (inactive). For the same compound, the growth is 75.6% (inactive) in the experiment with OVCAR-4 ovarian; 27.3% (inactive) in the experiment with SK-OV-3 ovarian; 29.3% (inactive) with OVCAR-3 ovarian; 69.2% (inactive) in the experiment on HS 578T breast; 78.8% (inactive) in the experiment with NCI/ADR-RES ovarian.

Regarding `COc1ccc(Cl)cc1NC(=O)C(Br)C(Br)C(=O)O` (stereo unspecified), the growth in the experiment with SK-MEL-2 melanoma was -24.7% (active); in the experiment with EKVX NSCLC, 90.9% (inactive); with SN12C renal it was 59.3% (inactive); in the experiment with UO-31 renal, 71.2% (inactive); in the experiment on TK-10 renal, 111% (inactive); with ACHN renal it was 78.7% (inactive). The growth in the experiment on CAKI-1 renal was 96.3% (inactive); in the experiment with A498 renal, 86.6% (inactive); with MOLT-4 leukemia it was 16.9% (inactive); in the experiment with RPMI-8226 leukemia, 11.7% (inactive); in the experiment on OVCAR-8 ovarian, 45.3% (inactive); in the experiment on OVCAR-5 ovarian, 122% (inactive). The growth was 30.5% (inactive) with OVCAR-4 ovarian; 101% (inactive) in the experiment with SK-OV-3 ovarian; -14.4% (active) in the experiment on IGROV1 ovarian; 9.69% (active) in the experiment with OVCAR-3 ovarian; 86.3% (inactive) with HS 578T breast; -13.8% (active) in the experiment with NCI/ADR-RES ovarian.

On to `c1ccc(Nc2nc(-c3ccccn3)cs2)nc1`, for which the growth with SK-MEL-2 melanoma was 27.6% (inactive); with EKVX NSCLC, 30.7% (inactive); with SN12C renal it was 13.4% (inactive); in the experiment on UO-31 renal, 0.382% (active); in the experiment on TK-10 renal, 37% (inactive); in the experiment on ACHN renal, 1.7% (active). Also, the growth in the experiment on CAKI-1 renal was -13.3% (active); in the experiment with A498 renal, 28.3% (inactive); in the experiment on MOLT-4 leukemia it was 14.2% (inactive); in the experiment on RPMI-8226 leukemia it was 14.6% (inactive); with OVCAR-8 ovarian, 14.4% (inactive); with SK-OV-3 ovarian, 29.5% (inactive). Also, the growth with IGROV1 ovarian is 9.37% (active); in the experiment on OVCAR-3 ovarian, 39.7% (inactive); in the experiment on HS 578T breast it was 42.9% (inactive); in the experiment on NCI/ADR-RES ovarian, -0.82% (active).

On to `CCOC(=O)/C=C/c1cc2cc(-c3csc4ccccc34)ccc2[nH]1`, for which the growth in the experiment on SK-MEL-2 melanoma is 101% (inactive); in the experiment with EKVX NSCLC it was 72.7% (inactive); in the experiment on SN12C renal, 91.8% (inactive); in the experiment with UO-31 renal, 36.2% (inactive); in the experiment on TK-10 renal, 121% (inactive); with ACHN renal it was 90.8% (inactive). Besides, the growth in the experiment on CAKI-1 renal was 69.4% (inactive); in the experiment on A498 renal, 89.8% (inactive); in the experiment with SR leukemia, 0.282% (active); in the experiment with RPMI-8226 leukemia it was 47.4% (inactive); in the experiment on OVCAR-8 ovarian, 19.6% (inactive); in the experiment with OVCAR-4 ovarian it was 92.3% (inactive). For the same compound, the growth with SK-OV-3 ovarian is 132% (inactive); with OVCAR-3 ovarian, 77.1% (inactive); with HS 578T breast, 67.2% (inactive); in the experiment on NCI/ADR-RES ovarian it was 30.8% (inactive).

In the case of `Cn1c(-c2c(N)n(Cc3ccc(C(F)(F)F)cc3)c3nc(C#N)c(C#N)nc23)nc2ccccc21`, the growth with SK-MEL-2 melanoma was 15.4% (inactive); in the experiment on EKVX NSCLC it was 1.13% (active); in the experiment with SN12C renal, 14.4% (inactive); with UO-31 renal it was -23% (active); in the experiment with TK-10 renal, -12.9% (active); in the experiment on ACHN renal it was 3.12% (active). Further, the growth in the experiment with CAKI-1 renal was 9.68% (active); in the experiment with A498 renal, -6.26% (active); in the experiment on SR leukemia, -35.5% (active); with RPMI-8226 leukemia it was -42.3% (active); in the experiment on OVCAR-8 ovarian, 7.05% (active); in the experiment with OVCAR-5 ovarian, 30% (inactive). For the same compound, the growth was 22.6% (inactive) in the experiment with OVCAR-4 ovarian; -4.02% (active) in the experiment on SK-OV-3 ovarian; 16.9% (inactive) in the experiment on IGROV1 ovarian; -8.62% (active) in the experiment with OVCAR-3 ovarian; 12.4% (inactive) in the experiment with HS 578T breast; 6.65% (active) with NCI/ADR-RES ovarian.
